# According to ChEMBL document CHEMBL2218924, “A broad activity screen in support of a chemogenomic map for kinase signalling research and drug discovery” (Biochem J, 2013):
# Tests used:
# [1] = molecular target: T1, Dual specificity tyrosine-phosphorylation-regulated kinase 2 (Homo sapiens) (UniProt Q92630); details: at 1 µM
# T1 sequence (whole entry): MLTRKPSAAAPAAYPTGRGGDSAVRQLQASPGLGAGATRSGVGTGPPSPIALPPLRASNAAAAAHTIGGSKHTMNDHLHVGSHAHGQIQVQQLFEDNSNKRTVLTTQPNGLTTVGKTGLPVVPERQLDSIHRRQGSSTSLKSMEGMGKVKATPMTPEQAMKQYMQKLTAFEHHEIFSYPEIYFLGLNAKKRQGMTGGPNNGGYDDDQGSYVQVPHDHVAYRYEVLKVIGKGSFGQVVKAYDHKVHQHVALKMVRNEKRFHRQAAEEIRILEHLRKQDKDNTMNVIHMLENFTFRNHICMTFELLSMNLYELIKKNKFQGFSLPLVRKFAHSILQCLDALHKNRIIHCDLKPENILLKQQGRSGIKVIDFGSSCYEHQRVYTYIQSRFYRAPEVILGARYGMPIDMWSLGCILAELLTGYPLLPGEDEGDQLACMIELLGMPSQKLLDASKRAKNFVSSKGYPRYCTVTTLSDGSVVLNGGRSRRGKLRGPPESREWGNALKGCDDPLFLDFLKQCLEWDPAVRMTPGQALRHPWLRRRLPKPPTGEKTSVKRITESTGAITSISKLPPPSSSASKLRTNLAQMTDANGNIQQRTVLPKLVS
# [2] = molecular target: T1, Dual specificity tyrosine-phosphorylation-regulated kinase 2 (Homo sapiens); details: at 10 µM
# [3] = molecular target: Epidermal growth factor receptor (Homo sapiens) (UniProt P00533); details: at 1 µM
# Chain of Epidermal growth factor receptor (Homo sapiens) (P00533 whole entry): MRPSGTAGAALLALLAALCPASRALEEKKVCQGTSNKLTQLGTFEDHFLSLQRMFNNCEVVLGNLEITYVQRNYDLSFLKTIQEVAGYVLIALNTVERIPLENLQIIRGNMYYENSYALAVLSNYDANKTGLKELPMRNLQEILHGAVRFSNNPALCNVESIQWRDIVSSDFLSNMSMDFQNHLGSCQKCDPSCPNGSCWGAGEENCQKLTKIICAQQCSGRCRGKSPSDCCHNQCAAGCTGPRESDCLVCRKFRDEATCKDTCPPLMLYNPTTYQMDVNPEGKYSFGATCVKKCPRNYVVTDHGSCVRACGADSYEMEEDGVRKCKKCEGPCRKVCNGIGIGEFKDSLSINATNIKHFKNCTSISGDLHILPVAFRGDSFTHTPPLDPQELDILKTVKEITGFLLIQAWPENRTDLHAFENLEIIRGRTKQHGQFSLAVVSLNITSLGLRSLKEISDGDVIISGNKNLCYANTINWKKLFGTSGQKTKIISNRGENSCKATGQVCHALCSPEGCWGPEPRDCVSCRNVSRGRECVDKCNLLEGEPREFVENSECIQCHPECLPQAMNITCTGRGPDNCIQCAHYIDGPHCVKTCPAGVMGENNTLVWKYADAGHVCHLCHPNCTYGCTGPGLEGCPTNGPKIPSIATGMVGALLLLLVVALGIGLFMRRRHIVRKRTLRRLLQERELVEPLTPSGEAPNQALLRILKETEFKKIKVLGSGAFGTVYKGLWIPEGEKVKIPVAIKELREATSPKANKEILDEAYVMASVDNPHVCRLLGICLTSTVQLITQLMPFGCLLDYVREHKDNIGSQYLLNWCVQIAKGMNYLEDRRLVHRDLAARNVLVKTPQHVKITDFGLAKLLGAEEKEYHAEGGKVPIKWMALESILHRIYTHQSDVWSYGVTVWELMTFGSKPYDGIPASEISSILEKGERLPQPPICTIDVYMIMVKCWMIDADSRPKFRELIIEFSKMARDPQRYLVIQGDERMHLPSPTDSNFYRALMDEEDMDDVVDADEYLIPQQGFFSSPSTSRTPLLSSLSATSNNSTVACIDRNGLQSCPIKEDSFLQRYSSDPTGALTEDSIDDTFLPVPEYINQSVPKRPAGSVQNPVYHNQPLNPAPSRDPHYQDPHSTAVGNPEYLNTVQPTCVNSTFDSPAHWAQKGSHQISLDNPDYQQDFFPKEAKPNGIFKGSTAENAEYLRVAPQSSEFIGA
# [4] = molecular target: Ephrin type-A receptor 2 (Homo sapiens) (UniProt P29317); details: at 10 µM
# Chain of Ephrin type-A receptor 2 (Homo sapiens) (P29317 whole entry): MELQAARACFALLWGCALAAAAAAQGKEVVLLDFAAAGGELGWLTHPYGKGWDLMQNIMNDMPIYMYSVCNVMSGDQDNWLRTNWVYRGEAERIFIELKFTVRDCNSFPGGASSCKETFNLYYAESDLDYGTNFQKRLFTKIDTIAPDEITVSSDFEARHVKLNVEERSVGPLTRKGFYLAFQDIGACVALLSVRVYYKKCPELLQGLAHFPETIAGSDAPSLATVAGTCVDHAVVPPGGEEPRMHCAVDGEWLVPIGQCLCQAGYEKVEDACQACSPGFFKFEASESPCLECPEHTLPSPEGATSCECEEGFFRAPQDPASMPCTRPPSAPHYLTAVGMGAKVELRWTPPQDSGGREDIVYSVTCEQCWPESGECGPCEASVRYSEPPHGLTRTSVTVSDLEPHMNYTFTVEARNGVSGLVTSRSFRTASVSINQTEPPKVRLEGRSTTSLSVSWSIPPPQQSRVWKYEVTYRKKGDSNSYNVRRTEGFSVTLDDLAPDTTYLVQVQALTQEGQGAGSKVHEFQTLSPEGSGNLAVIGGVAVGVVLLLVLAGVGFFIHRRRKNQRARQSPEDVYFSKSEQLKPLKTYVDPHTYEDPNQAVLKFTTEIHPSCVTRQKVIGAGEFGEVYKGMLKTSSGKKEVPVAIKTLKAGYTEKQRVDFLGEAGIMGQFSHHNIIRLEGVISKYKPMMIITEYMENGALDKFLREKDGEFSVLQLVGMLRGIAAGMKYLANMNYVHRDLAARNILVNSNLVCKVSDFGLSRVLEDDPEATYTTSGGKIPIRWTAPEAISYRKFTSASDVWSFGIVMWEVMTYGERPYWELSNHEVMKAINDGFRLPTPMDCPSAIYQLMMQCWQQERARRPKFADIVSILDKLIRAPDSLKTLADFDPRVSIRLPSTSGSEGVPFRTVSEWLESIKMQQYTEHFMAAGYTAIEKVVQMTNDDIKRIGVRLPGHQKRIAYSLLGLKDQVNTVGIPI
# [5] = molecular target: T2, Serine/threonine-protein kinase 17A (Homo sapiens) (UniProt Q9UEE5); details: at 10 µM
# T2 sequence (whole entry): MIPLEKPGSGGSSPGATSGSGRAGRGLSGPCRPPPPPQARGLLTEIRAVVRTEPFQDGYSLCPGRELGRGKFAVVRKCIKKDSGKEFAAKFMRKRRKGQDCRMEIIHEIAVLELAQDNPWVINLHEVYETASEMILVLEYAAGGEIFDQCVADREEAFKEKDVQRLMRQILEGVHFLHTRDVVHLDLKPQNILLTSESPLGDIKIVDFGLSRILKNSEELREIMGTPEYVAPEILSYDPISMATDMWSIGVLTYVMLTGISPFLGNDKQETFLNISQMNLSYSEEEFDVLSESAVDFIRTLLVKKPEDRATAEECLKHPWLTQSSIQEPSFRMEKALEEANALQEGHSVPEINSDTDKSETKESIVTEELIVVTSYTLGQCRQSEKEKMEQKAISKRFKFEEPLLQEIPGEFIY
# [6] = molecular target: T3, Ephrin type-A receptor 1 (Homo sapiens) (UniProt P21709); details: at 1 µM
# T3 sequence (whole entry): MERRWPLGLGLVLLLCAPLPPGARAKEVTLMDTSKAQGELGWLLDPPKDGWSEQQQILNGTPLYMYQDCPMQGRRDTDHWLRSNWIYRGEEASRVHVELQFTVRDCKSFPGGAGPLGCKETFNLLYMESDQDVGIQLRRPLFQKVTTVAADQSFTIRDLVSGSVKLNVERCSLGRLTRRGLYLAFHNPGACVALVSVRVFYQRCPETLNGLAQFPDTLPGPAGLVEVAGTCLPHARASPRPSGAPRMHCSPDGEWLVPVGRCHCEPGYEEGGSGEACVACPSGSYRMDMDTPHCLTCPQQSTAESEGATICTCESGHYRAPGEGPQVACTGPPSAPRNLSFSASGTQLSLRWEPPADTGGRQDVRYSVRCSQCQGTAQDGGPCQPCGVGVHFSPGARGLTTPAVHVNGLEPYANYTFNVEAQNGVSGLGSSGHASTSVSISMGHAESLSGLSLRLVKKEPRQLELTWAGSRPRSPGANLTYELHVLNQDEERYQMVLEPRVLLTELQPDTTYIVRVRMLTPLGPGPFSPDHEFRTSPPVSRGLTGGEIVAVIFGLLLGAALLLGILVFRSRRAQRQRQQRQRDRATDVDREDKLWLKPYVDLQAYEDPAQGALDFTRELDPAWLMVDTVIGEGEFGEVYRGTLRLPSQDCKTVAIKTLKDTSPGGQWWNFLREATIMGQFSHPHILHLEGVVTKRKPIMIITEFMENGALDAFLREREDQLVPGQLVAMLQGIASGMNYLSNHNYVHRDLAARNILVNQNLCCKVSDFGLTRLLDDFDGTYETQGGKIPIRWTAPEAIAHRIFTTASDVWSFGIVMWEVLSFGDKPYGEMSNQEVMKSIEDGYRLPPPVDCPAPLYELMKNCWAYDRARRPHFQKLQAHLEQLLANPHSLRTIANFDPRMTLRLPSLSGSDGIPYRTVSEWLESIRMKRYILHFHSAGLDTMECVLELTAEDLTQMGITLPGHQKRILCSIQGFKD
# [7] = molecular target: T3, Ephrin type-A receptor 1 (Homo sapiens); details: at 10 µM
# [8] = molecular target: Ephrin type-A receptor 2 (Homo sapiens) (UniProt P29317); details: at 1 µM
# [9] = molecular target: T4, Ephrin type-A receptor 3 (Homo sapiens) (UniProt P29320); details: at 1 µM
# T4 sequence (whole entry): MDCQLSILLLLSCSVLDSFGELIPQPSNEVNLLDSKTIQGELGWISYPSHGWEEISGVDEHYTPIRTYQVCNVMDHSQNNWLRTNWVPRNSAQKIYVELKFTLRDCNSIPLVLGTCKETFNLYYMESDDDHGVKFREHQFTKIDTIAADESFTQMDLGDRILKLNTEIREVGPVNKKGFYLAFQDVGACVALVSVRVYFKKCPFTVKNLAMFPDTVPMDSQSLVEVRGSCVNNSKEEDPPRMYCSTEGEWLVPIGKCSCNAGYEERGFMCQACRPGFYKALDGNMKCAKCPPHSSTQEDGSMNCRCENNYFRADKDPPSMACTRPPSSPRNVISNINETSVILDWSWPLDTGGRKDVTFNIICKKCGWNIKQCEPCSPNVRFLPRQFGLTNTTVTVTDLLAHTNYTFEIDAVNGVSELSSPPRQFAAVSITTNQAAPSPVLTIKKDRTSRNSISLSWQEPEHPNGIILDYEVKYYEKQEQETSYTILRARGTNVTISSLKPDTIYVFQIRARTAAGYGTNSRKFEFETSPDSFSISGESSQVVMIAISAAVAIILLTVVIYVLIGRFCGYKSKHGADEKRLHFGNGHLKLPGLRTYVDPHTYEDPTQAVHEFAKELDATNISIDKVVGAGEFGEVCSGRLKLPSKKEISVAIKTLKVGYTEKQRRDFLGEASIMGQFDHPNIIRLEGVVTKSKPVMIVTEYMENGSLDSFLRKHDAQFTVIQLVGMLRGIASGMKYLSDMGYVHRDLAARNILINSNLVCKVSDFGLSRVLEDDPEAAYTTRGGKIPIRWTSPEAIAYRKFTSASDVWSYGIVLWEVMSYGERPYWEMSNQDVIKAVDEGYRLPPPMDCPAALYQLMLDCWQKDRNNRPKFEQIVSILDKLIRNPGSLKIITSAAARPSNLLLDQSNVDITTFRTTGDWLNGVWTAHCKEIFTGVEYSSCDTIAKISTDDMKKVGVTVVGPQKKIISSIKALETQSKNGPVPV
# [10] = molecular target: Epidermal growth factor receptor (Homo sapiens) (UniProt P00533); details: at 10 µM
compound,measurement,setting,value
N#C/C(=C\c1ccc(O)c(O)c1)C(=O)NCc1ccccc1,residual activity,[1],87%
same,residual activity,[2],73%
same,residual activity,[3],125%
same,residual activity,[4],101%
O=C1Nc2ccccc2/C1=C\c1c(Cl)[nH]c2ccccc12,residual activity,[5],85%
same,residual activity,[6],87%
same,residual activity,[7],72%
CN(C)S(=O)(=O)c1ccc2c(c1)/C(=C/c1cc3c([nH]1)CCCC3)C(=O)N2,residual activity,[2],91%
same,residual activity,[6],96%
same,residual activity,[7],96%
same,residual activity,[8],89%
same,residual activity,[9],91%
NC(=O)c1ccc(-c2nc(-c3ccc4c(c3)OCCO4)c(-c3ccccn3)[nH]2)cc1,residual activity,[9],100%
O=c1c(-c2ccc(F)cc2)c(-c2ccncc2)[nH]n1-c1ccc(Cl)cc1,residual activity,[5],71%
same,residual activity,[3],54%
same,residual activity,[10],6%
same,residual activity,[7],56%
O=C(NC(NC(=S)Nc1ccc(F)c([N+](=O)[O-])c1)C(Cl)(Cl)Cl)C(c1ccccc1)c1ccccc1 (centres undefined),residual activity,[1],98%
same,residual activity,[2],100%
same,residual activity,[6],104%
same,residual activity,[7],92%
O=C(c1ccccc1)c1ccc(N2CCOCC2)cc1O,residual activity,[1],100%
same,residual activity,[2],93%
same,residual activity,[6],88%
same,residual activity,[7],95%
same,residual activity,[8],99%
same,residual activity,[4],95%
O=C(CCCc1ccc(-c2ccccc2F)cc1)Nc1ccc(O)cc1,residual activity,[1],105%
same,residual activity,[2],91%
same,residual activity,[6],93%
same,residual activity,[7],86%
same,residual activity,[8],97%
same,residual activity,[9],99%
CCN1/C(=C/C(C)=O)Sc2ccc(OC)cc21,residual activity,[1],5%
same,residual activity,[2],-5%
CC(C)(C)c1nc2c3ccc(F)cc3c3c(=O)[nH]ccc3c2[nH]1,residual activity,[5],0%
same,residual activity,[6],74%
same,residual activity,[8],103%
same,residual activity,[4],103%
same,residual activity,[9],99%
O=C1NC(=O)C(c2cn(CCCO)c3ncccc23)=C1c1cnccn1,residual activity,[5],67%
same,residual activity,[9],97%
NC(=O)Nc1sc(-c2ccc(F)cc2)cc1C(N)=O,residual activity,[5],39%
same,residual activity,[6],9%
same,residual activity,[7],6%
same,residual activity,[8],32%
same,residual activity,[4],4%
same,residual activity,[9],80%
CCCCc1c(-c2ccc(OC)cc2)[nH]c2nccnc12,residual activity,[5],80%
same,residual activity,[6],29%
same,residual activity,[7],3%
same,residual activity,[8],87%
same,residual activity,[4],82%
same,residual activity,[9],74%
Nc1nc(Nc2ccc(S(N)(=O)=O)cc2)nn1C(=O)c1c(F)cccc1F,residual activity,[5],47%
same,residual activity,[6],58%
same,residual activity,[7],6%
same,residual activity,[4],39%
O=C1NC(=O)C(c2c[nH]c3ccccc23)=C1c1c[nH]c2ccccc12,residual activity,[5],25%
same,residual activity,[6],77%
same,residual activity,[7],22%
same,residual activity,[4],50%
O=S(=O)(NCCNC/C=C/c1ccc(Br)cc1)c1cccc2cnccc12,residual activity,[7],63%
COc1ccc2c(c1)c(C1=C(c3c[nH]c4ccccc34)C(=O)NC1=O)cn2CCCN(C)C,residual activity,[5],27%
same,residual activity,[6],71%
same,residual activity,[7],42%
same,residual activity,[8],104%
same,residual activity,[4],33%
same,residual activity,[9],106%
Cn1sc(=O)n(Cc2ccccc2)c1=O,residual activity,[1],96%
same,residual activity,[2],82%
same,residual activity,[6],96%
same,residual activity,[7],93%
same,residual activity,[8],93%
same,residual activity,[4],92%
same,residual activity,[9],87%
O=S(=O)(c1cccc2cnccc12)N1CCCNCC1,residual activity,[6],100%
COc1cc2nccc(Oc3ccc(NC(=O)Nc4cc(C)on4)c(Cl)c3)c2cc1OC,residual activity,[6],10%
same,residual activity,[7],6%
same,residual activity,[8],-3%
same,residual activity,[4],-3%
same,residual activity,[9],1%
CC(C)N(CCC(=O)c1ccc2ccccc2c1)Cc1ccccc1,residual activity,[6],75%
same,residual activity,[7],85%
CC(C)[C@H](CO)Nc1nc(Nc2cc(N)cc(Cl)c2)c2ncn(C(C)C)c2n1,residual activity,[1],94%
same,residual activity,[2],74%
same,residual activity,[6],95%
same,residual activity,[7],11%
same,residual activity,[8],88%
same,residual activity,[4],29%
same,residual activity,[9],93%
COc1cc2c(cc1OC)-c1n[nH]c(Nc3cccc(F)c3)c1C2,residual activity,[5],53%
same,residual activity,[7],34%
same,residual activity,[9],83%
COc1ccc(COc2ccc(Cc3cnc(N)nc3N)cc2OC)cc1,residual activity,[5],112%
same,residual activity,[3],112%
same,residual activity,[10],114%
same,residual activity,[7],77%
same,residual activity,[9],108%
CCOC(=O)c1c(C)[nH]c(/C=C2\C(=O)Nc3ccccc32)c1C,residual activity,[5],75%
same,residual activity,[6],83%
same,residual activity,[7],118%
CC(C)c1nn(-c2c(Cl)cccc2Cl)c2nc(Cc3ccc(OCCO)cc3)[nH]c(=O)c12,residual activity,[1],96%
same,residual activity,[2],106%
same,residual activity,[6],105%
same,residual activity,[7],73%
same,residual activity,[8],96%
same,residual activity,[4],103%
same,residual activity,[9],94%
Cc1cc(C)c(/C=C2\C(=O)Nc3ccccc32)[nH]1,residual activity,[5],3%
same,residual activity,[7],103%
same,residual activity,[9],101%
CCCC(=O)Oc1ccc2[nH]c(C(=O)c3cc4ccccc4[nH]3)cc2c1,residual activity,[2],102%
same,residual activity,[6],88%
same,residual activity,[7],94%
same,residual activity,[9],107%
NCCNc1ncc(C(N)=O)c(Nc2cccc(C(F)(F)F)c2)n1,residual activity,[5],60%
same,residual activity,[6],81%
same,residual activity,[7],45%
same,residual activity,[8],103%
same,residual activity,[4],76%
COc1ccc(Cl)cc1NC(=O)Nc1cc(C)nc2ccccc12,residual activity,[5],58%
same,residual activity,[6],89%
same,residual activity,[7],89%
